SMILES strings stand for the structures. Results filed as inconclusive are left out. The source made the active and inactive calls. Unless noted, calls follow the shape of the dose curve; as a rule, active = well fitted curve in the direction sought with a large enough effect; inconclusive = small, poorly fitted or top-dose-only effect, or another doubt; inactive = no such curve, though single readings can be large; an effect the other way counts as inactive or inconclusive.

A short description of test [1]: NCATS anti-infectives library activity on HEK293 viability as a counter-qHTS vs the C. elegans viability qHTS (AID 1745854). Also: % is scaled to controls: 0 for no effect and ±100 for the full control effect. In outline:
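CellTiter-Glo luminescence, read on a CCD imager, scored viability of HEK293 cells after 24 hr compound exposure at 37C. Library tested in several concentrations, 1:5 steps, up to 41.7 uM; digitonin served as control.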
(In qHTS, concentration-response curves come from the screen itself.)

Test [2] concerns the target Metallo-beta-lactamase type 2 (Klebsiella pneumoniae) (UniProt C7C422). In words: qHTS to identify inhibitors of the New Delhi Metallo-beta-lactamase (NDM): assay validation screen against the NCATS LOPAC Collection (AID 1794843). Also: % is scaled to controls: 0 for no effect and ±100 for the full control effect. Summed up:
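Absorbance at 485 nm from nitrocefin turnover (50 uM solution added), read at plateau, gives the read-out. Compounds in DMSO were incubated first with 2 nM final NDM-1 in pH 7.0 HEPES buffer containing 1 uM ZnSO4 and 0.01% Tween20.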

Test [3] deals with Catechol O-methyltransferase (Homo sapiens) (UniProt P21964). In words: Confirmatory Screen for Target Class Profiling of Small Molecule Inhibitors of Methyltransferases (AID 1745852; calls by dose curve; also: potency is read from the fitted curve at half-maximal effect; as to activity change, negative = inhibition: % is scaled to controls: 0 for no effect and ±100 for the full control effect). As to conditions: MTase-Glo luminescence, SAH detection, recombinant enzyme; measured here: COMT max response; stronger effect = lower value.
Test [4] deals with Guanidinoacetate N-methyltransferase (Homo sapiens) (UniProt Q14353). Described as above. As to conditions: MTase-Glo luminescence, SAH detection, recombinant enzyme; activity change, negative = inhibition: at 57.3 µM (top of the series).
In test [5] the target is Nicotinamide N-methyltransferase (Homo sapiens) (UniProt P40261). Described as above. As to conditions: MTase-Glo luminescence, SAH detection, recombinant enzyme; measured here: NNMT max response; stronger effect = lower value.
Test [6] has as its target Phenylethanolamine N-methyltransferase (Homo sapiens) (UniProt P11086). The test is described as above. As to conditions: MTase-Glo luminescence, SAH detection, recombinant enzyme; measured here: PNMT max response; stronger effect = lower value.
Test [7] concerns the target Glutathione peroxidase 1 (Homo sapiens) (UniProt P07203). In words: Primary qHTS Assay for Inhibitors of Recombinant Selenoprotein Glutathione Peroxidase 1 (GPX1) (AID 1845191). Also: nearly all actives have a fitted effect of over 65% in size. Summed up: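 NADPH consumption tracked by fluorescence at 340/450 nm between t=0 and t=15 min, room temperature. Final mix: 10 nM GPX1, 100 nM glutathione reductase, 1 mM GSH, 0.5 mM NADPH, 0.5 mM cumene hydroperoxide, 0.01% BSA; 30 min compound–enzyme preincubation.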

Test [8] in a line: Viability counterscreen for antagonist of constitutive androstane receptor (CAR) against the NCATS DSHEA and TCM libraries (AID 1794837).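 Also: compound exposure lasted 24 h before viability reading; 0% is about no effect.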 Summed up: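 Fluorescence from CellTiter-Fluor reports live-cell protease activity in HepG2-CYP2B6-hCAR cells treated for 24 h with substances alongside 48 uM CITCO.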
(In general: The purpose of a counterscreen is to sort out artefacts and off-target activity.)

Test [9] is described as follows: Viability counterscreen for agonist of constitutive androstane receptor (CAR) against the NCATS DSHEA and TCM libraries (AID 1794838).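 Also: cells exposed to compound for 24 h; 0% is about no effect.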 Summed up:
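In agonist mode, PK11195 is added at 0.75 uM final to HepG2-CYP2B6-hCAR cells dosed with test substances. Cultures incubate 24 h at 37C before a protease-based fluorogenic viability readout.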

Test [10] has as its target Nuclear receptor subfamily 1 group I member 3 (Homo sapiens) (UniProt Q14994). The test is described as follows: Primary qHTS for agonist of constitutive androstane receptor (CAR) against the NCATS DSHEA and TCM libraries (AID 1794839).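 Also: HepG2 cells expressing human CAR with a CYP2B6 reporter plus PK11195 antagonist; luciferase reporter luminescence read with ONE-Glo; 0% is about no effect.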 In outline:
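Cells stably carrying hCAR and a CYP2B6 reporter (HepG2 background) are seeded and allowed 5 h to adhere. Substances at multiple concentrations are added alongside 0.75 µM PK11195, and luciferase signal is measured after 24 h.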

A short description of test [11]: HepG2 viability counterscreen (readout 2: ATP content) against the NCATS DSHEA and TCM libraries (AID 1794840).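 Also: HepG2 cells exposed to substances for about 24 h; 0% is about no effect.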 Summed up:
(§1)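 Cytotoxicity was assessed in HepG2 cells plated at 1,000 cells/well and exposed for about 24 hours to a concentration series. Protease activity and ATP content were measured sequentially in each well.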

The nature of test [12]: HepG2 viability counterscreen (readout 1: protease activity) against the NCATS DSHEA and TCM libraries (AID 1794841).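 Also: cells exposed to compounds for about 24 h before the protease read; 0% is about no effect.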 In outline:
as §1

Sequence of Nicotinamide N-methyltransferase (Homo sapiens) (P40261 whole entry, looked up): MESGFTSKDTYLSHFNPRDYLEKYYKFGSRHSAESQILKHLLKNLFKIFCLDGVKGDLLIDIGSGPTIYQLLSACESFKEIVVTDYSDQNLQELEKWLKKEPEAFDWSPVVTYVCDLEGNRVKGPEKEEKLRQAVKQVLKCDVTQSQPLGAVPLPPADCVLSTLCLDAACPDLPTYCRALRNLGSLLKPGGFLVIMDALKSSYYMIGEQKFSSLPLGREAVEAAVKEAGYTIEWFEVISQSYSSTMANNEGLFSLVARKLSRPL
Sequence of Metallo-beta-lactamase type 2 (Klebsiella pneumoniae) (C7C422 whole entry, looked up): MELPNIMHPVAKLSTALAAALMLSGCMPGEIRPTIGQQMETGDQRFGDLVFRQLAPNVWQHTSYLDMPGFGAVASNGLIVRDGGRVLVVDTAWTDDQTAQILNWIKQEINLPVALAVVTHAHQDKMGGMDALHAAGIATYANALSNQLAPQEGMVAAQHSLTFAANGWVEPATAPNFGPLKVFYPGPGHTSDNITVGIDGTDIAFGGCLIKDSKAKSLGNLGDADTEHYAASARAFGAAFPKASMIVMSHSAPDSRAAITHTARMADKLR
Sequence of Catechol O-methyltransferase (Homo sapiens) (P21964 whole entry, looked up): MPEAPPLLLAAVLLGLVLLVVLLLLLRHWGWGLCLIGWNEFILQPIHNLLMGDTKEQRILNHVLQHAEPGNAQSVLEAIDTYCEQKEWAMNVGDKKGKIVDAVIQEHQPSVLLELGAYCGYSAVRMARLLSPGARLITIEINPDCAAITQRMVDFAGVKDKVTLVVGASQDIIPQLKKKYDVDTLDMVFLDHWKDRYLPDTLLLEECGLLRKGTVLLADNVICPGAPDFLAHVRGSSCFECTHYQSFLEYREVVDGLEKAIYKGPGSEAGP
Sequence of Glutathione peroxidase 1 (Homo sapiens) (P07203 whole entry, looked up): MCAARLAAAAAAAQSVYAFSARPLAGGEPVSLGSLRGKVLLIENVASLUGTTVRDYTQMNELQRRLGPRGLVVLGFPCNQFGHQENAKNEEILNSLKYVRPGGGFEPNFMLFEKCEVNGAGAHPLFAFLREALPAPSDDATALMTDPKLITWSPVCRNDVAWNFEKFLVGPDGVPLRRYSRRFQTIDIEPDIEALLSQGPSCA
Sequence of Phenylethanolamine N-methyltransferase (Homo sapiens) (P11086 whole entry, looked up): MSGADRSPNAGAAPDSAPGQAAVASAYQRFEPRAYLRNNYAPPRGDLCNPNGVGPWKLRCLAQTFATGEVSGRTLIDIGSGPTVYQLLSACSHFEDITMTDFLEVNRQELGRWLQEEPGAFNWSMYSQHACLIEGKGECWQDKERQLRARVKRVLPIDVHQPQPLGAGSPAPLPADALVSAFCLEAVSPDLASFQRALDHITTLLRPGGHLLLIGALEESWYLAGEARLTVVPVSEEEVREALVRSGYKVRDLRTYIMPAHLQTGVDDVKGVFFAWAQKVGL
Sequence of Nuclear receptor subfamily 1 group I member 3 (Homo sapiens) (Q14994 whole entry, looked up): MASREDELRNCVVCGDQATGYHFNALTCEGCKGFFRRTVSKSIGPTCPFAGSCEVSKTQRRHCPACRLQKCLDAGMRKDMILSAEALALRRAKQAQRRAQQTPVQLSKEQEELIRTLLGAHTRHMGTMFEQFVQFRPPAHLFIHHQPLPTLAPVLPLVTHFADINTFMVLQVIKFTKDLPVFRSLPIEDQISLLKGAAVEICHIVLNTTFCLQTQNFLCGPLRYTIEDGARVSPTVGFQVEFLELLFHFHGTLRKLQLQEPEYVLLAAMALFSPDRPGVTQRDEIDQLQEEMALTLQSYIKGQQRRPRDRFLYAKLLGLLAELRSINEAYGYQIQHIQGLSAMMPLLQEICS

`N[C@H]1CONC1=O`: the outcome in test [1] was “inactive”. In test [2], the Potency entry was “inactive”.
On to `NC(=O)c1cc[n+](CC2=C(C(=O)O)N3C(=O)[C@@H](NC(=O)[C@@H](c4ccccc4)S(=O)(=O)[O-])[C@H]3SC2)cc1`, for which, in test [2], the Potency entry was “inactive”.
In the case of `O=C(O)Cc1ccc(O)c(O)c1`, the activity in test [3] is 122%; in [5] it was 0.212%; in test [6], 4.32%. In addition, the activity change, negative = inhibition in test [4] stood at 5.19%. The Potency entry in test [2] and in test [7] was “inactive” in each case.
`CCC1(O)CC2CN(CCc3c([nH]c4ccccc34)[C@@](C(=O)OC)(c3cc4c(cc3OC)N(C=O)C3[C@]45CCN4CC=C[C@@](CC)([C@@H](OC(C)=O)[C@]3(O)C(=O)OC)[C@H]45)C2)C1` (stereo not given in full): the Potency result in test [2] is “inactive”.
Take `COc1cc([C@@H]2c3cc4c(cc3[C@H](O)C3COC(=O)[C@@H]32)OCO4)cc(OC)c1OC` (stereo not given in full): the Potency result in test [2] was “inactive”.
Turning to `C=CCN1CCc2c(cc(O)c(O)c2Br)[C@@H](c2ccccc2)C1`, the activity is 62% in test [3], -9.94% in test [5] and -1.34% in test [6]. Besides, the activity change, negative = inhibition in test [4] was determined as 5.44%. The Potency entry in test [2] and in [7] was “inactive” in each case.
On to `CNC(=O)c1cc2c(cn1)[nH]c1ccccc12`, for which the Potency entry in test [2] is “inactive”.
For `Brc1c(Br)c(Br)c2[nH]cnc2c1Br`, the activity in test [3] is -26.1%; in test [5], -40.5%; in [6], -39.7%. Besides, the Potency in [4] was 27.3 µM (active). Besides, the Potency entry in test [2] and in test [7] was “inactive” each time.
Consider `C=C1C[C@@]23CC[C@H]4[C@@](C)(CCC[C@@]4(C)C(=O)OC4OC(CO)C(O)C(O)C4O)[C@@H]2CC[C@]1(OC1OC(CO)C(O)C(O)C1OC1OC(CO)C(O)C(O)C1O)C3` (stereo not given in full), for which the outcome in test [8], in test [9], in test [10], in test [11] and in [12] was “inactive” each time. Moreover, the Potency entry in [2] and in test [7] was “inactive” in each case.
Regarding `CCCn1c(=O)c2[nH]c(-c3ccc(S(=O)(=O)O)cc3)nc2n(CCC)c1=O`, the Potency entry in [2] was “inactive”.
For `N#C/C(=C\c1ccc(O)c(O)c1)C(=O)NCCCNC(=O)/C(C#N)=C/c1ccc(O)c(O)c1`, the values for the activity in [3], in test [5] and in test [6] were -50.9%, -44.4% and -72.8%, respectively. Besides, the Potency in test [4] was 4.85 µM (active). The Potency result in [2] and in test [7] was “inactive” each time.
Take `NC(N)=N[C@@H](CCC(=O)O)C(=O)O`: the Potency entry in [2] was “inactive”.
Turning to `CN1Cc2sccc2C(c2ccc(O)c(O)c2)C1` (stereo not given), the activity was 138% in test [3], -9.55% in test [5] and 2.33% in test [6]. Also, the activity change, negative = inhibition in test [4] turned out to be 1.26%. In addition, the Potency entry in [2] and in test [7] was “inactive” throughout.
Regarding `NC(C(=O)N[C@@H]1C(=O)N2C(C(=O)O)=C(Cl)CS[C@H]12)c1ccccc1` (stereo not given in full), the Potency entry in [2] was “inactive”.
With `COc1ccccc1N1CCN(CCCCNC(=O)c2ccc3ccccc3c2)CC1`, in test [2], the Potency entry is “inactive”.
On to `CCCc1c(-c2ccc(O)cc2)nn(-c2ccc(O)cc2)c1-c1ccc(O)cc1`, for which the activity is -7.84% in test [3], -57.1% in test [5] and -22% in test [6]. Also, the Potency in test [4] is 43.2 µM (active). The Potency result in test [2] and in test [7] was “inactive” in each case.
For the compound `N=S(=O)(O)Cc1noc2ccccc12`, the Potency entry in [2] is “inactive”.
For the compound `CC(C)C[C@H](NC(=O)[C@H](O)[C@H](N)Cc1ccccc1)C(=O)O`, the Potency result in [2] is “inactive”.
The same measure, in the same setting: the entry for `NC(=O)CNCCC(c1ccccc1)c1ccccc1` is “inactive”; for `COc1ccc(-c2cc3ncc(C)n3c(Nc3ncccc3C(N)=O)n2)cc1OC` it is “inactive”.
As to `N=C(N)c1ccccc1`, the Potency result in [2] is “inactive”.
Still for that read-out and setting: the same measure for `NC(=Nc1ccccc1)NC(=O)c1nc(Cl)c(N)nc1N`: “inactive”.
Turning to `C=CCN1CCc2c(cc(O)c(O)c2Cl)C(c2ccccc2)C1` (stereo not given), the activity in test [3] was 72.4%; in test [5], -9.01%; in test [6], 8.41%. For the same compound, in [4], the activity change, negative = inhibition was 5.83%. For the same compound, the Potency result in test [2] and in test [7] was “inactive” each time.

The values are drawn from PubChem BioAssay (NCATS).
